Data from the OligoGym collection.
Note: reference of the scale not given here.

What follows are sequences tested against KCND2 (assay: pooled miR-30 sensor sort-seq; sequence = guide strand). Conditions: shRNA.
Sequence TTACTGAGTAAACCATTCCGTT has a sensor-assay potency score (higher = more potent) of -1.06. TTGTATACTACCTTGATGGCTT was tested, and the sensor-assay potency score (higher = more potent) was 0.674. For TTGTGTCGTCGTGAACAGCAGG, the sensor-assay potency score (higher = more potent) was -0.722. In the case of ATTAACAGTTGCAACTTCCATG, the sensor-assay potency score (higher = more potent) is reported as -0.92. TTTGTCTGCTCGTTGATTCTGG gave a sensor-assay potency score (higher = more potent) of -0.31. TTGTTCGTCCACAAACTCGTGA gave a sensor-assay potency score (higher = more potent) of -0.0668. TTGTACTCCTCATAACAGCAGT gave a sensor-assay potency score (higher = more potent) of -0.753. TAGAACACCAGGGCCATCGTGC gave a sensor-assay potency score (higher = more potent) of -0.481. For TTAAAGATCCTGAAGACCCGGA, the sensor-assay potency score (higher = more potent) was 0.918. For TTCTGAGGCACAACTCTTCAGT, the sensor-assay potency score (higher = more potent) was -0.605.

These sequences were tested against KCNE1 in the same assay as above. Conditions: shRNA.
TTTAGAGAAACAGTGAAACAGT was tested, and the sensor-assay potency score (higher = more potent) was -0.257. TTCGAGTGCTCCAGCTTCTTGG gave a sensor-assay potency score (higher = more potent) of -0.829. For TTTTCAACGACATAGCACGACC, the sensor-assay potency score (higher = more potent) was -1.08. Work on TCCAGCTTGCCGTCACTGCTGC yielded a sensor-assay potency score (higher = more potent) of -1.06. For TCAACGACATAGCACGACCTGT, the sensor-assay potency score (higher = more potent) was -0.979. With TCGGACTCGATGTAGACGTTGA the sensor-assay potency score (higher = more potent) was -0.164. With TCGATGTAGACGTTGAATGGGT the sensor-assay potency score (higher = more potent) was -0.608. With TTGTCCTTCTCTTGCCAGGCAT the sensor-assay potency score (higher = more potent) was -1.07. TTGCCAGGCATCGGACTCGATG showed a sensor-assay potency score (higher = more potent) of -1.64. Work on TAGAGAAACAGTGAAACAGTGT yielded a sensor-assay potency score (higher = more potent) of 0.334. Work on TTGTTCTATGGCCAGATGGTTT yielded a sensor-assay potency score (higher = more potent) of -1.5. TTCTTGGAGCGGATGTAGCTCA showed a sensor-assay potency score (higher = more potent) of -0.819.

The sequences below were run against KCNH5 in the same assay as above. Conditions: shRNA.
Sequence TTGAACTTCTGGAAGAGCTTTC has a sensor-assay potency score (higher = more potent) of -0.184. Sequence TGAGACACTAAAAATATCCTGA has a sensor-assay potency score (higher = more potent) of 0.518. Sequence TTCGTGTTTGACTTCCTGCAGT has a sensor-assay potency score (higher = more potent) of -0.357. With TAGAGTTTTAGGAAGTCCCGTA the sensor-assay potency score (higher = more potent) was -0.0513. For TTACATATCAAAATCCATGTGT, the sensor-assay potency score (higher = more potent) was 0.412. For TAAACAAGACAGCAGATCGATC, the sensor-assay potency score (higher = more potent) was -1.19. TTGAACAACGTAATATCCTTGA showed a sensor-assay potency score (higher = more potent) of 0.815. With TTTGAACAACGTAATATCCTTG the sensor-assay potency score (higher = more potent) was -0.17. Work on TTTTCTTGTACAGAAGAACTTC yielded a sensor-assay potency score (higher = more potent) of 0.0958. For TTCCACTGTCACAAGAATCTGT, the sensor-assay potency score (higher = more potent) was 0.6. TTTCTTCACATCACTGATCTTA was tested, and the sensor-assay potency score (higher = more potent) was 0.0331. TATACAAGCAATATCTATGTTT gave a sensor-assay potency score (higher = more potent) of -0.652.

These sequences were tested against KCNJ11 in the same assay as above. Conditions: shRNA.
Sequence ATCAATGACATGGTAGATGATC has a sensor-assay potency score (higher = more potent) of -1.55. ATGCTTGCTGAAGATGAGGGTC was tested, and the sensor-assay potency score (higher = more potent) was -1.14. Work on TTATTGACAACGGAGAAGGCAG yielded a sensor-assay potency score (higher = more potent) of -0.854. With ACATGGTAGATGATCAGCGGGG the sensor-assay potency score (higher = more potent) was -0.798. TCATCGGCCAGGTAGGAGGTGC showed a sensor-assay potency score (higher = more potent) of -0.639. Work on TTGGAGTAGTCCACAGAGTAAC yielded a sensor-assay potency score (higher = more potent) of -1.69.
